Screening data (PubChem BioAssay)
This is a sample that favours compounds with a hit; in the whole collection about 7.8% have one here.
Vaccinia Venus – qHTS for Stage-Specific Inhibitors of Vaccinia Orthopoxvirus: Venus Reporter Primary qHTS; AID 720580, 2013; Vaccinia virus Venus reporter expression, fluorescence; Potency, µM (doses to about 36.5 µM), for the others: at the highest dose activity change, negative = inhibition, most hits filed as inhibitors; 330,000 tested, 0.46% active; calls by dose curve; tested in A549 cells; further: potency means the concentration at half of the fitted maximal effect; nearly all actives have a fitted effect of over 30% in size
HCMV antiviral – qHTS Assay for inhibitors of the human cytomegalovirus (HCMV) | HFF cells, HCMV-luciferase reporter, 72 h; hits give low values | activity change, negative = inhibition, % at 57.5 µM | AID 1259415, 2018 | 410,000 tested, 4.5% active; in the data active means activity change below about -60%; inconclusive means no clear call, values can overlap the other calls; inactive means above about -39%
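Cell-based, HFFs, 1000 cells/well, 16 h 37C; cpds in DMSO + HCMV-luc, MOI 1 PFU/cell; 72 h 37C; OneGlo luminescence after 5 min RT; norm. to buffer vs Salinomycin 10uM.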
Lassa entry inh – qHTS for Inhibitors of binding or entry into cells for Lassa Virus | Lassa virus pseudotype entry inhibition, cell reporter | Potency, µM (doses to about 37.9 µM), for the others: at the top dose activity change, negative = inhibition, actives largely listed as inhibitors | 300,000 tested, 1.2% active | AID 540256, 2011; calls by dose curve; tested in HEK293 cells; further: potency means the concentration at half of the fitted maximal effect; nearly all actives have a fitted effect of over 50% in size
Vaccinia mCherry – qHTS for Stage-Specific Inhibitors of Vaccinia Orthopoxvirus: mCherry Reporter Primary qHTS; Vaccinia virus mCherry reporter infection, fluorescence; Potency, µM (top dose mostly 36.5 µM), for the others: at the highest dose activity change, negative = inhibition, actives largely listed as inhibitors; 310,000 tested, 0.63% active; AID 720579, 2013; calls by dose curve; tested in A549 cells; further: potency means the concentration at half of the fitted maximal effect; nearly all actives have a fitted effect of over 35% in size
MARV entry inh – qHTS for inhibitors of binding or entry into cells for Marburg Virus; Marburg virus pseudotyped entry inhibition, cell reporter; Potency, µM (doses to about 37.8 µM), for inactives: at the highest dose activity change, negative = inhibition, usual class: inhibitors; 300,000 tested, 1.8% active; calls by dose curve; tested in HEK293 cells; further: potency means the concentration at half of the fitted maximal effect
HCV inh – qHTS Assay for Inhibitors of Hepatitis C Virus (HCV); Huh7.5.1 HCVcc-Cre infection, luciferase reporter, 44 h; Potency, µM (titrated, usually from 41.8 µM), for inactives: top-dose activity change, negative = inhibition, most hits filed as inhibitors; 340,000 tested, 3.4% active; active means well fitted inhibition curve with a large enough effect; inconclusive means small, poorly fitted or top-dose-only effect, or another doubt; inactive means no such curve, though single readings can be large or run the other way; further: potency means the concentration at half of the fitted maximal effect
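Infectious HCVcc-Cre (~0.5 moi) was added to cells just after compound, with cells seeded 4 h earlier at 1,000 per well. Luciferase activity after 44 h culture reported infection; substrate was incubated 15 min at room temperature before reading.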
* marks the source's active call; other numbers are inactive results; i = inactive; ? = inconclusive; · = no result given; [ ] = dose if it differs, or a comment. On the % scale 0 is the no-effect control and ±100 the full control effect.

SMILES	Vaccinia Venus	HCMV antiviral	Lassa entry inh	Vaccinia mCherry	MARV entry inh	HCV inh
C=C(CN(C)C)C(=O)c1ccc(C)cc1C	?	-77*	?	?	?	?
COc1ccc(C#Cc2c(-c3ccccc3OC)oc3ccccc23)cc1	·	-10	·	·	·	·
COc1ccc(/C=C/C(=O)Nc2ccc(C)c(S(=O)(=O)N3CCOCC3)c2)cc1	?	-95*	·	?	·	2.8µM*
CN1CCN(c2nc(C#N)cc(-c3ccccc3)n2)CC1	-24%	-23	1%	·	0%	10µM*
Cc1c(O)ccc(/C=N/Nc2nc(-c3cccnc3)nc3ccccc23)c1O	-17%	-75*	·	-29%	·	25µM*
COc1ccccc1NC(=S)N(CCCN1CCOCC1)Cc1cn(C)c2ccccc12	-23%	-94*	-10%	-12%	?	?
Cc1ccc2nc(-c3ccc(Cl)cc3)cc(C(=O)OCC(=O)c3ccccc3)c2c1	9%	-12	16%[46.1 µM]	3%	·	·
COC(=O)[C@H](C)N1CC=CCOc2c(Cl)cc(Cl)cc2[S+]1(=O)[O-]	·	·	-4%[46.1 µM]	·	·	·
COc1cc(C(CC(=O)Nc2ccc(Br)cn2)N2Cc3ccccc3C2=O)cc(OC)c1OC (stereo unspecified)	-6%	29	-4%[46.1 µM]	-11%	·	·
COc1ccc2c(c1)sc1ncc(C(=O)NCc3ccc(Cl)cc3)c(=O)n12	-5%	-2	·	2%	-2%[46.1 µM]	·
Cc1ccc(OCC(=O)Nc2c(Cl)ccc3nsnc23)cc1C	3%	2	-2%[46.1 µM]	-7%	-10%[46.1 µM]	·
CS(=O)(=O)c1ccc(Nc2cc3c(cn2)cc(-c2ccccc2)n3Cc2ccccc2)cc1	·	-28	·	·	·	·
COc1cc2ccccc2cc1C(=O)Nc1ccc(Cc2ccncc2)cc1	·	14	?	·	?	10µM*
COc1ccccc1N1CCN(C(c2ccc(Cl)cc2)c2nnnn2C(C)(C)C)CC1 (stereo unspecified)	8%	-66*	?	·	?	?
O=C(N/N=C/c1ccc(O)cc1)c1[nH]c2ccc(Br)cc2c1-c1ccccc1	·	-94*	?	·	?	3%
C=CS(=O)(=O)c1sc(Cl)c(N2CCOCC2)c1[N+](=O)[O-]	?	-72*	3.2µM*	?	5µM*	?
COC(C(=O)Nc1ccc(S(=O)(=O)Nc2cccc3ccccc23)cc1)c1ccccc1 (stereo unspecified)	-13%	-88*	?	i	-20%	-2%
O=C(C[n+]1ccncc1)c1cccc([N+](=O)[O-])c1	-12%	·	·	i	·	·
CCOc1cc(NS(=O)(=O)c2ccc(NC(C)=O)cc2)c(OCC)cc1NC(=O)c1cccs1	-27%	-79*	-12%	?	2%	3%
Cc1ccc(NS(=O)(=O)c2cc(-c3cnc(C4CC4)o3)ccc2C)cc1Cl	-23%	-64*	?	-17%	·	·
O=C(CCC1CCCN(C(=O)c2ccc3c(c2)OCO3)C1)N1CCN(c2ccccn2)CC1 (stereo unspecified)	-17%	-34	-26%[46.1 µM]	0%	?	10µM*
Cc1ccc(C(=O)Nc2cccc(C(=O)OCc3cc(=O)n4c5c(sc4n3)CCCC5)c2)cc1	-15%	-88*	26%[46.1 µM]	-14%	·	·
O=C(OCc1cc(=O)n2nc(C3CC3)sc2n1)c1ccc(NC(=O)c2ccccc2F)cc1	-5%	-19	-2%[46.1 µM]	-7%	·	·
CCOc1ccc(-c2nonc2NC(=O)c2ccc(C)cc2)cc1OCC	-7%	-8	13%[46.1 µM]	-2%	?	·
CCOc1cc(/C=C/C(=O)OCC(=O)NC2CCS(=O)(=O)C2)ccc1OCc1ccccc1 (stereo unspecified)	-8%	-14	-25%	8%	26%[46.1 µM]	13µM*
SMILES	Vaccinia Venus	HCMV antiviral	Lassa entry inh	Vaccinia mCherry	MARV entry inh	HCV inh
Cc1cc(C(=O)N2CCC2(C)C(=O)NS(=O)(=O)c2ccc(Cl)cc2)nn1C (stereo unspecified)	5%	-13	·	29%	·	·
Cc1oc(-c2ccccc2Cl)nc1CSc1nc2ncccc2[nH]1	-20%	?	10%[46.1 µM]	-16%	·	·
O=C(Cn1c(=O)n(Cc2ccccc2)c(=O)c2oc3ccccc3c21)Nc1ccc(Cl)cc1	-18%	-3	-21%[46.1 µM]	-10%	·	·
CCOC(=O)N[C@H](O)C(=O)c1cccs1	·	·	·	·	-9%	·
CCN1CCN(C(=S)Nc2ccc3nc(N4CCN(CC)CC4)cc(C)c3c2)CC1	-24%	-40	?	-27%	?	13µM*
COc1ccc(Cl)cc1NC(=O)C1CCCN(c2ncnc3onc(C)c23)C1 (stereo unspecified)	-11%	-77*	-16%[46.1 µM]	-22%	·	·
Cc1ccc(O)c(C(=O)CC(=O)c2ccccc2Cl)c1	-18%	-9	?	-12%	?	5µM*
CCCOc1ccc(C(=O)NNC(=S)NC(=O)CC)cc1	·	-62*	15µM*	·	?	?
CC(=O)c1ccc(N2CCN(C(=O)C3CCN(S(=O)(=O)c4ccc5c(c4)CC(C)N5C(C)=O)CC3)CC2)cc1 (stereo unspecified)	·	12	·	·	·	?
CCOC(=O)N1CCC(NC(=O)c2cnn(-c3ccc(C)cc3)c2-n2cccc2)CC1	-11%	-2	3%[46.1 µM]	-11%	·	·
O=C(OCC(=O)N1CCCCCC1)c1ccc[nH]c1=O	·	-60*	·	·	·	20%
NNC(=O)c1cc2c(N3CCC(Cc4ccccc4)CC3)ncnc2s1	-15%	?	10µM*	-22%	-14%[46.1 µM]	?
O=C(NCc1ccco1)c1cc2sccc2n1Cc1ccccc1	-12%	-11	-23%[14.3 µM]	-19%	11%	?
CC(=O)NCCNC(=O)c1ccc2c(=O)n(CCc3ccccc3)c(=O)[nH]c2c1	2%	13	?	-4%	?	·
CC(CCC(C)C(C)(C)C)[C@@H]1CC[C@H]2C3C[C@H](OS(O)(=S)=S)[C@H]4C[C@H](OS(O)(=S)=S)[C@@H](OS(O)(=S)=S)C[C@]4(C)[C@H]3CC[C@]12C (stereo partly drawn) (tested in a mixture with another compound)	?	·	·	-26%	·	2.5µM*
O=C(c1cccc([N+](=O)[O-])c1)n1nc(-c2ccccc2)nc1NCc1ccccc1	-10%	51	6%	-17%	0%	1%
Cc1cccc(OCCNc2cc(N3CCN(C)CC3)ccc2[N+](=O)[O-])c1	-1%	2	?	i	?	?
COCCNc1nc(C)cc(-c2cc(-c3ccc(Cl)cc3)on2)n1	-18%	-7	·	i	·	-12%
CCOc1cccc(/C=N/NC(=S)Nc2ccccc2[N+](=O)[O-])c1O	·	-70*	·	·	·	-12%
CC(C)C[C@H]1C(=O)N2CCCC2[C@]2(O)O[C@](NC(=O)[C@@H]3C=C4c5cccc6[nH]c(Br)c(c56)C[C@H]4N(C)C3)(C(C)C)C(=O)N12 (stereo partly specified)	·	·	·	·	10µM*	·
CCN1C(=O)c2ccccc2Sc2ccc(NC(=O)c3ccc(Cl)cc3)cc21	-12%	12	18%[46.1 µM]	-12%	·	·
O=C(Nc1nc(-c2ccccc2)cs1)c1cccc([N+](=O)[O-])c1	·	4	9%	·	-19%	13µM*
